# Screening results: PubChem, National Center for Advancing Translational Sciences (NCATS)
# Marburg entry inh = qHTS for inhibitors of binding or entry into cells for Marburg Virus; Marburg virus pseudotyped entry inhibition, cell reporter; Potency, µM (top dose mostly 37.8 µM), actives largely listed as inhibitors; 1.8% of 300,000 active; AID 540276, 2011; calls by dose curve; tested in HEK293 cells
# HCMV antiviral = qHTS Assay for inhibitors of the human cytomegalovirus (HCMV); HFF cells, HCMV-luciferase reporter, 72 h; active compounds read low; AID 1259415, 2018; activity change, negative = inhibition, % at 57.5 µM; 4.5% of 410,000 active; in the data active = activity change below about -60%; inconclusive = no clear call, values can overlap the other calls; inactive = above about -39%
#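 Screen run at 2 compound doses on HFFs infected with reporter HCMV, MOI 1 PFU/cell. Luciferase activity from cell lysates at 72 h post infection gave inhibition relative to buffer-only and Salinomycin wells.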
# SARS PLP yeast = qHTS of Yeast-based Assay for SARS-CoV PLP; S. cerevisiae expressing SARS-CoV PLpro, growth rescue; Potency, µM (titrated, usually from 32.9 µM), hits mostly activators; 0.19% of 330,000 active; AID 485353, 2010; calls by dose curve; also: nearly all actives have a fitted effect of over 55% in size
# LASV entry inh = qHTS for Inhibitors of binding or entry into cells for Lassa Virus; Lassa virus pseudotype entry inhibition, cell reporter; Potency, µM (series often up to 37.9 µM), usual class: inhibitors; 1.2% of 300,000 active; calls by dose curve; tested in HEK293 cells; also: nearly all actives have a fitted effect of over 50% in size
# FMDV inh = High Throughput Screening for Foot and Mouth Disease Virus Antivirals; Potency, µM (highest dose often 57.9 µM), usual class: inhibitors; FMDV antiviral cell-based qHTS; AID 1159524, 2015; 1.2% of 410,000 active; calls by dose curve; tested in HEK293T cells; also: read-out not given here; nearly all actives have a fitted effect of over 45% in size
# HCV inhibitor = qHTS Assay for Inhibitors of Hepatitis C Virus (HCV); Huh7.5.1 HCVcc-Cre infection, luciferase reporter, 44 h; Potency, µM (series often up to 41.8 µM), hits mostly inhibitors; 3.4% of 340,000 active; AID 651820, 2012; active = well fitted inhibition curve with a large enough effect; inconclusive = small, poorly fitted or top-dose-only effect, or another doubt; inactive = no such curve, though single readings can be large or run the other way
#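 Compounds are dispensed onto cells plated 4 h earlier at 1,000 per well, with HCVcc-Cre virus (about 0.5 moi) added next. Following 44 h of culture, luminescent signal is measured for 15 sec after 15 min with substrate at room temperature.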
# Numbers stand for hits; n = inactive; u = inconclusive; x = no result given. A selection: hits, their analogues and other compounds. The true share with any hit is near 8%.
SMILES,Marburg entry inh,HCMV antiviral,SARS PLP yeast,LASV entry inh,FMDV inh,HCV inhibitor
COc1ccc(OC)c2sc(NC(=O)CCSc3ccccc3)nc12,x,n,n,x,n,10µM
O=C(CSc1nnc(NC(=O)NC2CCCCC2)s1)Nc1ccccc1F,x,n,x,u,n,x
O=C(NCC1COc2ccccc2O1)c1ccc(F)c(S(=O)(=O)N2CCOCC2)c1 (stereo not given),n,n,n,n,n,n
COc1ccc(/C=C/C(=O)NC(=S)NNC(=O)Cc2cccs2)cc1OC,u,n,n,n,n,n
CN1C(=O)C(n2ccc3ccccc32)c2cc(OC(F)(F)F)ccc21 (stereo not given),x,n,x,x,x,x
CSc1ccc(CNC(=O)c2cc3cc(S(=O)(=O)N4CCCCC4)ccc3n2C)cc1,x,n,x,n,n,x
O=C(OCc1nnc(-c2ccccc2)o1)c1ccccc1,n,n,n,x,n,n
Cc1ccc(-n2c(C)cc(/C=N/NC(=O)c3ccncc3)c2C)cc1,n,n,n,n,n,u
Cc1c(CCOC(=O)CC23CC4CC(CC(C)(C4)C2)C3)sc[n+]1CC(=O)c1ccccc1,x,-70.8,n,x,28.2µM,n
O=C(NCc1ccc2c(c1)CCN2C(=O)c1ccccc1)Nc1cccc(C(F)(F)F)c1,x,-97.4,x,n,u,x
CCn1nc(C(=O)Nc2nc(-c3ccccn3)cs2)c2ccccc2c1=O,x,n,n,x,n,u
Cc1ccc(C23CC4CC(CC(NC(=O)NN)(C4)C2)C3)cc1,x,n,n,x,n,n
Cc1cc(N)n2ncc(-c3ccc(F)cc3)c2n1,n,n,n,u,n,10µM
C/C(Cl)=C\Cn1c(O)c(N=NC(N)=S)c2ccccc21,10µM,n,n,n,u,n
COc1ccc(NC(=O)CN2CCN(Cc3ccccc3Cl)S2(=O)=O)cc1Cl,n,u,x,n,n,x
O=C(CSc1ccc(Cl)cc1)c1ccco1,n,x,n,n,n,n
Cc1ccc(NC(=O)Cn2c(O)c(N=NC(N)=O)c3ccccc32)cc1,u,n,n,u,n,n
COc1ccc(N(Cc2ccccc2)S(=O)(=O)c2cccc(C(=O)NCC3CCCO3)c2)cc1 (stereo not given),n,n,n,3.2µM,n,u
C/C(=N\N1C(=O)c2ccccc2NC1c1ccco1)c1ccccc1O (stereo not given),8.2µM,-77.8,n,u,n,3.55µM
CCN(CC)CCn1c2ccccc2c2cnc(N)c(C#N)c21,11µM,-98,n,u,n,10µM
Cc1ccc(-c2nc3n(n2)Cc2ccccc2-3)cc1,u,n,n,u,n,n
OCC[C@H]1C[C@@H](O)[C@H](O)[C@@]2(CCCO2)O1,x,n,x,x,n,n
COc1ccccc1-c1ccc2n(c1=O)C[C@@H]1[C@@H](CO)[C@H](C(=O)NCCCN(C)C)N(C(C)=O)[C@H]21,x,n,x,x,x,x
COc1ccc(NS(=O)(=O)c2cccc(C(=O)O)c2)cc1,n,n,n,n,x,n
COc1ccccc1C(=O)NC1(C(F)(F)F)C(=O)Nc2c1c(=O)[nH]c(=O)n2-c1ccccc1 (stereo not given),n,n,x,n,n,x
SMILES,Marburg entry inh,HCMV antiviral,SARS PLP yeast,LASV entry inh,FMDV inh,HCV inhibitor
Cc1[nH]nc2c1C(c1cc(Br)cs1)C(C#N)=C(N)O2 (stereo not given),u,-98,n,n,u,u
COc1ccccc1C1CN(CCNC(=O)c2sccc2Cl)Cc2ccccc2O1 (stereo not given),x,x,x,x,n,x
COc1ccc2nc(Nc3nc(CSc4nc5ccccc5[nH]4)cc(=O)[nH]3)nc(C)c2c1,11µM,-98,n,u,u,14µM
COc1ccc(NC(=O)c2oc3ccc(S(=O)(=O)N(C)C4CCCCC4)cc3c2C)cc1,x,-72,x,u,u,x
COc1ccc(Nc2nnc(-c3ccc(C)c(S(=O)(=O)N4CCOCC4)c3)c3ccccc23)cc1,x,-99,x,u,n,x
Cc1nc(C(=O)NNC(=O)c2ccc(Cl)cc2)cs1,u,-100.9,n,n,n,u
Cc1cc(C)cc(OCC(=O)Nc2nonc2-c2ccc(Br)cc2)c1,n,n,x,n,n,x
CCOCN(C(=O)Cn1c(CC(C)C)nc2ccccc21)c1c(C)cccc1CC,u,-62,x,n,n,x
Cc1ccc(NC(=O)C2CC(O)CN2C(=O)OCc2ccccc2)c(C)c1 (stereo not given),n,-63,n,n,n,n
Cc1nc(S(=O)(=O)N(C)c2ccccc2)c(C#N)c(C)c1Cl,u,-97,n,u,u,n
CC(NC(=O)c1ccccc1F)c1nnc(SCC(=O)NC2CCCC2)n1C (stereo not given),n,-64.2,n,n,n,n
CC(Cc1ccccc1)NC(=O)CC(c1ccccc1)c1ccccc1O (stereo not given),u,n,n,5.62µM,n,u
CC(C)(C)[C@H]1COC(=O)[C@@H](NC(=O)OCC2c3ccccc3-c3ccccc32)C/C=C\C[C@@H](CC(=O)N[C@@H](CO)Cc2ccccc2)C(=O)N1,x,n,n,x,n,n
CCc1c(C)c2ccc(O)c(CN3CCN(c4ccccc4)CC3)c2oc1=O,u,-61,x,u,u,x
O=C(Nc1ccccc1F)c1cc(S(=O)(=O)N2CCOCC2)cs1,u,n,n,n,n,x
CCN(CC)S(=O)(=O)c1ccc2oc(C(=O)Nc3ccc(OC)cc3OC)c(C)c2c1,u,n,n,6.5µM,n,n
Cc1ccc(NC(=O)CN2C(=O)CNC2=O)cc1,x,u,n,x,n,n
Cc1ccc(-c2c3c(=O)n(C)c(=O)n(C)c3c3n2-c2ccccc2NC3c2ccc(C)cc2O)cc1 (stereo not given),u,-96,x,n,n,x
CC1C/C(=N/N2C(=O)CSC2=S)CC(C)(C)C1 (stereo not given),n,-70.2,n,n,n,n
COc1ccc(C2(c3ccc(OC)cc3)NC(=O)N(CC(=O)NC3(C#N)CCCCC3)C2=O)cc1,x,n,n,x,n,u
COc1ccc(CCC(=O)NCc2ccc3c(c2)CCN3C(=O)c2cccc(C)c2)cc1,x,-72.4,x,n,u,x
COc1ccc2c(c1)CC/C=C(/C)CC(CO)O2 (stereo not given),x,n,x,x,x,x
Cc1ncc2c(c1CNC(=O)c1ccc3c(c1)OCO3)CCN(C(=O)C1Cc3ccccc3O1)C2 (stereo not given),x,x,x,x,n,x
CCCC[C@@H](CN[C@H](C)CNC)NCC1CCC(C(C)(C)C)CC1 (stereo not given in full),x,-87,n,x,n,u
